Screening results from PubChem BioAssay.
Plk1 PBD FP: Plk1 (human) PBD binding inhibition; inhibition, %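 (tested at about 20 µM)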; hit rate 0.13% among 97,000; P53350; Plk1 PBD phosphopeptide binding, fluorescence polarization; AID 693; in the data active = inhibition above about 34%, passing the limit was not always enough
CYP2C9 act: increases human cytochrome P450 2C9 activity; AID 1024; hit rate 1.4% among 96,000; activation factor at 5 µM; P11712; recombinant CYP2C9, luciferin-H conversion, luminescence; stronger effect = higher value; factor 1 = untreated enzyme, 0 = blocked;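 active = activation factor of 2 or more for CYP2C9 at a 5 µM dose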;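 also: 0 = sulfaphenazole-blocked wells and 1 = vehicle-only wells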
CYP2C19 inhib: inhibitors of human CYP2C19. P33261. CYP2C19 Supersomes, luciferin-H EGE luminescence, 30 min. inhibition, % at 5 µM. hit rate 21% among 96,000. AID 778;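 active = CYP2C19 inhibition above a set limit at 5 µM in the primary screen, cut at about 50% in these data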;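 also: plate controls were negative control wells for no effect and 2.5 mM tranylcypromine positive control for full effect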
Target sequence (P33261 whole entry, looked up): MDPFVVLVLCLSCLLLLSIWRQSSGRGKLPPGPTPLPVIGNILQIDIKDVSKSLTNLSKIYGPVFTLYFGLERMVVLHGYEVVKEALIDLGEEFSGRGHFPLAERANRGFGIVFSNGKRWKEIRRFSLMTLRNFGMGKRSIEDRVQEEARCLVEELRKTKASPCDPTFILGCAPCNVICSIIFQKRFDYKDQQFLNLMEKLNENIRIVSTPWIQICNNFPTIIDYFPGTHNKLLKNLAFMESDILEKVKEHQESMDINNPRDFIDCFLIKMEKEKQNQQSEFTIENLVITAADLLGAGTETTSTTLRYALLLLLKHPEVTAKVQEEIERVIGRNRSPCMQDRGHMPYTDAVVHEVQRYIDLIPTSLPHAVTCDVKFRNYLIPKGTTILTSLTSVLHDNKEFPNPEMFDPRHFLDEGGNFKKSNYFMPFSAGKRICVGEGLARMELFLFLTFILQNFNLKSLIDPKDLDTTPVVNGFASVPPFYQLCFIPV
PLK1 inh: PLK1 (human) kinase inhibition; P53350; recombinant PLK1 kinase, TR-FRET peptide phosphorylation; inhibition, % at 10 µM; hit rate 0.53% among 97,000; AID 619;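 active = inhibition of 50% or more in the single-concentration screen; inactive = inhibition below 50%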;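 also: 0% = DMSO max control and 100% = H-89 dihydrochloride min control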
CYP2C9 inhib: inhibitors of human CYP2C9. CYP2C9 Supersomes, luciferin-H conversion, luminescence. inhibition, % at 5 µM. P11712. hit rate 20% among 96,000;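 active = blocking of liver enzyme CYP2C9 beyond about 50% at 5 µM, limit read from the data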
CYP2C19 activ: cytochrome P450 2C19 (human) activation. P33261. recombinant CYP2C19, luciferin-H EGE luminescence; stronger effect = higher value; 0 = fully inhibited enzyme, 1 = untreated enzyme. activation factor at 5 µM. 96,000 tested, under 10 active;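 active = activation factor of at least 2 at 5 µM in the primary screen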;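 also: 0 = wells with 2.5 mM tranylcypromine and 1 = vehicle-only wells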
* hit, by the source's call; · = no result shown. Only some compounds are listed: those with a hit (about 28% of all), similar ones and a draw of the others.

SMILES	Plk1 PBD FP	CYP2C9 act	CYP2C19 inhib	PLK1 inh	CYP2C9 inhib	CYP2C19 activ
OCCNc1nc(Nc2ccccc2)nc2ccccc12	-1.8	·	·	-5.2	·	·
Cc1ccc(N2CC(C(=O)OCc3ccccc3)CC2=O)cc1 (configuration not stated)	3.3	0.9	29.6	-11.9	8.6	0.7
O=C(Nc1ccc(Cl)cc1Cl)c1cccc(N2C(=O)C=CC2=O)c1	·	·	·	-3.6	·	·
Cc1ccc(N(C(C)C(=O)Nc2ccc3c(c2)OCO3)S(C)(=O)=O)cc1 (configuration not stated)	-4.0	0.6	66.8*	-5.0	43.0	0.3
O=C(CCCCCn1c(=O)[nH]c2ccsc2c1=O)N1CCCCC1	26.2	·	·	-3.0	·	·
CC(C)c1ccc(NC(=O)COc2ccc(S(=O)(=O)N3CCOCC3)cc2)cc1	9.0	0.6	-17.9	-7.1	38.2	1.2
COc1cc(NC2c3ccccc3C(=O)N2Cc2ccc3c(c2)OCO3)cc(OC)c1OC (configuration not stated)	-22.3	0.4	98.2*	-1.2	64.4*	0
COc1ccc(-c2nc(-c3cccc(C)c3)[nH]c(=O)c2C#N)cc1	4.4	0.5	-12.1	-318.9	52.0*	1.1
CCOc1ccc(NC2c3ccccc3C(=O)N2Cc2ccc3c(c2)OCO3)cc1 (configuration not stated)	25.1	0	99.3*	-5.7	98.5*	0
Cc1ccnc(SCCn2c(N3CCC(C)CC3)nc3c2c(=O)n(C)c(=O)n3C)n1	-28.7	·	·	2.6	·	·
O=C(NCCCn1ccnc1)C(Cc1ccc([N+](=O)[O-])cc1)N1C(=O)c2ccccc2C1=O (configuration not stated)	12.3	·	·	-12.5	·	·
CCOC(=O)C1CCCN(C(=O)CN2CCN(Cc3ccc(Cl)cc3)C2=O)C1 (configuration not stated)	-1.7	0.9	3.0	-11.4	9.8	1
COc1cc(OC)cc(C(=O)N2CCN(Cc3ccccc3C(F)(F)F)CC2)c1	12.3	0.7	77.7*	4.9	29.5	0.2
Cn1c(=O)c(NCCc2ccccc2)c2c3c(cccc31)C(=O)c1ccccc1-2	-206.9	0	78.5*	-152.1	97.5*	0.2
Cc1cccc(C(=O)O/N=C(\N)Cc2ccc([N+](=O)[O-])cc2)c1	-18.5	0.6	84.2*	-7.0	37.1	0.2
CC(=O)Nc1ccc(S(=O)(=O)NC(CC(=O)NCCc2ccccc2)C(C)C)cc1 (configuration not stated)	-13.5	0.7	36.2	-1.5	30.7	0.6
CCSc1nnc(NC(=O)COc2ccccc2)s1	-1.3	0.2	53.1*	-2.3	75.7*	0.5
CC(C)(Cl)C1Cc2cc3ccc(=O)oc3cc2O1 (configuration not stated)	-7.4	1	-1.9	-6.6	-1.0	1
Cc1cccc(-n2ccnc2SCC(=O)Nc2nnc(C)s2)c1	-8.5	1.4	-6.6	8.8	-37.9	1.1
CC(C(=O)N1CCOCC1)N1C(=O)c2ccccc2C1=O (configuration not stated)	-14.3	1.1	-21.9	-13.2	-9.3	1.2
CCn1nc(C)c(/C=N/NC(=O)c2ccc3c(c2)c(C)c(C)n3Cc2ccccc2)c1C	-43.7	0.1	85.6*	-6.5	88.9*	0.1
CC1=CC(C)(C)N=C(Nc2ccc(C)cc2)S1	·	1	75.6*	·	2.4	0.2
CCN(CC)S(=O)(=O)c1ccc2c(c1)nc(SCC(=O)N1CCCCCC1)n2-c1ccc(OC)cc1	-5.3	0.2	14.1	-9.3	81.4*	0.9
CC(=O)Nc1cccc(OCC(=O)NC(C)C(C)C)c1 (configuration not stated)	3.3	1.4	-10.4	-1.3	-35.2	1.1
CCCc1ccccc1OCCNC(C)=O	12.7	0.9	25.5	-11.2	9.2	0.7
CCOC(=O)CN1C(=O)C(O)(CC(=O)c2ccc3c(c2)CCCC3)c2ccccc21 (configuration not stated)	-4.7	·	·	-4.0	·	·
O=C(Nc1ccc2c(c1)OCO2)c1noc2c1CCCCC2	10.9	0.1	21.8	-10.4	88.7*	0.8
COCC(=O)N(Cc1cc2cc(OC)ccc2[nH]c1=O)c1ccc(C)cc1	15.3	0.4	36.0	-5.6	58.8*	0.6
Cc1ccc(-c2nnc(-c3ccc(NC(=O)Cc4cccs4)cc3)o2)cc1	-30.7	0.2	53.0*	-5.0	83.5*	0.5
